Data reported in PubChem BioAssay (NCI).
Compounds without any hit were thinned out: in the full panel of roughly 79,000, 15% have a hit. Calls of active or inactive are those of the source. Cut-off read from the data, not from the text of the source: active = growth inhibition above about 70%; inactive = the rest.

Key:
[1] = NCI Yeast Anticancer Drug Screen. Data for the CLN2oe strain (AID 163);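 note: 0% = growth of vehicle-only control cultures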; details: S. cerevisiae CLN2oe strain, stronger effect = higher value
Outline: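 First, the altered yeast strain was treated with each compound; second, its growth was measured; finally, inhibition was derived by comparison with vehicle controls.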

[2] = NCI Yeast Anticancer Drug Screen. Data for the cln2 rad14 strain (AID 165);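 note: 0% = growth equal to vehicle treated cultures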; details: S. cerevisiae cln2 rad14 strain, stronger effect = higher value
Outline: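 Test compounds were added to cln2 rad14 yeast cultures; inhibition of growth was then determined by comparison with vehicle treatment.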

[3] = NCI Yeast Anticancer Drug Screen. Data for the bub3 strain (AID 167); details: S. cerevisiae bub3 mutant strain, stronger effect = higher value
Outline: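 Yeast carrying a defined mutation is treated with each compound, and growth is compared with that of vehicle-exposed cells to give inhibition.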

[4] = NCI Yeast Anticancer Drug Screen. Data for the wt2 strain (AID 169);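 note: 0% = growth of vehicle-treated yeast cultures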; details: S. cerevisiae wt2 strain growth inhibition, stronger effect = higher value
Outline: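 The panel's yeast strains carry defined changes in DNA repair or cell cycle genes. Each strain is grown with compound, and growth loss is scored relative to vehicle.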

[5] = NCI Yeast Anticancer Drug Screen. Data for the mlh1 strain (AID 171);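 note: 0% = growth of vehicle-treated control cultures of the same strain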; details: S. cerevisiae mlh1 strain growth inhibition, stronger effect = higher value
Outline: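 Inhibition values reflect reduced yeast growth in the presence of compound, referenced to vehicle controls, using a strain chosen for its alteration in DNA repair or cell cycle control.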

[6] = NCI Yeast Anticancer Drug Screen. Data for the sgs1 strain (AID 173);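 note: 0% = growth of vehicle-only control cultures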; details: S. cerevisiae sgs1 mutant, stronger effect = higher value
Outline: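 Vehicle-treated cultures served as reference for growth inhibition of a yeast strain altered in DNA damage repair or cell cycle control after compound exposure.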

[7] = NCI Yeast Anticancer Drug Screen. Data for the mlh1 rad18 strain (AID 175); details: S. cerevisiae mlh1 rad18 strain growth inhibition, stronger effect = higher value
Outline: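 Inhibition values reflect reduced growth of mutant yeast versus vehicle-treated controls following compound exposure; the mutations affect DNA damage repair.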

[8] = NCI Yeast Anticancer Drug Screen. Data for the rad18 strain (AID 177); details: S. cerevisiae rad18 mutant growth inhibition, stronger effect = higher value
Outline: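 Steps: expose repair-mutant yeast to compound; measure growth; express as inhibition relative to vehicle control.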

[9] = at 5.0 µM (retest, dose inferred, filed as 0.5)
[10] = at 50.0 µM (retest, dose inferred, filed as 5.0)

Measured: growth inhibition

NC(=O)N1c2ccccc2C=Cc2ccccc21
active: [7]; [10] 100%
inactive: [1]; at 1.2 µM 5% | [1]; at 3.7 µM 19% | [1]; at 11.0 µM 15% | [1]; at 33.0 µM 7% | [1]; at 100.0 µM 0% | [2]; [9] 61% | [2]; [10] 38% | [2]; at 50.0 µM 9.25% | [3]; at 1.2 µM -26% | [3]; at 3.7 µM -34% | [3]; [9] -17% | [3]; at 11.0 µM -41% | [3]; at 33.0 µM -43% | [3]; [10] 3% | [3]; at 50.0 µM 15.3% | [3]; at 100.0 µM -39% | [4]; at 1.2 µM -25% | [4]; at 3.7 µM -30% | [4]; at 11.0 µM -37% | [4]; at 33.0 µM -38% | [4]; at 100.0 µM -43% | [5]; at 1.2 µM -45% | [5]; at 3.7 µM -31% | [5]; at 11.0 µM -40% | [5]; at 33.0 µM -62% | [5]; at 100.0 µM -55% | [6]; at 1.2 µM -78% | [6]; at 3.7 µM -54% | [6]; at 11.0 µM -51% | [6]; at 33.0 µM -52% | [6]; at 100.0 µM -45% | [7]; [9] 60% | [7]; at 50.0 µM -6.9% | [8]; at 1.2 µM -49% | [8]; at 3.7 µM -51% | [8]; at 11.0 µM -37% | [8]; at 33.0 µM -64% | [8]; at 100.0 µM -59%
